The supplement of paper PMC10941209

system: Toxoplasma gondii RH 2F1 tachyzoites (intracellular in HFF); assay: parasite survival relative to DMSO control; higher = less antiparasitic activity, active = 20 or less; conditions: 1 µM; 72 h
Method: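 Primary single-dose screen of the MMV Pandemic Response Box at 1 uM against T. gondii RH-2F1 (beta-galactosidase) tachyzoites in HFF cells, 72 h at 37 C. Parasite growth read by CPRG absorbance at 570 nm and normalised to DMSO-treated infected controls (% survival); pyrimethamine was the reference drug. The paper calls at least 80% inhibition a hit.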

Compound	parasite survival
O=S(=O)(NCB(O)O)c1cc2c(Cl)ccc(Cl)c2s1	54.4% (inactive)
CCc1cc(CCCOc2c(C)cc(-c3noc(C(F)(F)F)n3)cc2C)on1	55.4% (inactive)
Cn1c2ccccc2c(=O)c2c(O)cccc21	49.5% (inactive)
Nc1nc(=O)[nH]cc1F	51.9% (inactive)
Nc1cccc(-c2nc(N)nc(NC3Cc4ccccc4C3)n2)c1	42.3% (inactive)
CC(C)(C)NC(=O)[C@@H]1CN(Cc2cnc3occc3c2)CCN1C[C@@H](O)C[C@@H](Cc1ccccc1)C(=O)N[C@H]1c2ccccc2C[C@H]1O	58.1% (inactive)
C=CCc1cc(Cc2cnc(N)nc2N)cc(OC)c1O	29.8% (inactive)
Cc1c(N)cccc1Cn1ccc(OCCc2cccs2)cc1=O	48.8% (inactive)
CC(C)(C)c1ccc(OCCn2nc(C(=O)O)c3ccccc3c2=O)cc1	45.3% (inactive)
COc1cc(NC(=O)CN2C(=O)NC(c3ccccc3)(c3ccccc3)C2=O)cc(OC)c1	49.2% (inactive)
Cc1onc(-c2ccccc2Cl)c1C(=O)N[C@@H]1C(=O)N2[C@@H]1SC(C)(C)[C@@H]2C(=O)O	50.5% (inactive)
CCO/N=C/c1ccc(OCCCCN2CCN(c3ccncc3)C2=O)cc1	47.7% (inactive)
Clc1ccc(COC(Cn2ccnc2)c2ccc(Cl)cc2Cl)c(Cl)c1 (stereo not given)	21.8% (inactive)
O=C1C=C(c2ccccc2)S(=O)(=O)c2ccccc21	44.4% (inactive)
COc1cc(C(C)(C)CCCC(C)C)cc(OC)c1OC	36.9% (inactive)
O=C(CP(=O)(O)O)NCCc1cccc(Oc2ccccc2)c1	40.8% (inactive)
CC[C@H](CO)Nc1nc(NCc2ccccc2)c2ncn(C(C)C)c2n1	87.1% (inactive)
Cc1oncc1C(=O)Nc1ccc(C(F)(F)F)cc1	77.7% (inactive)
CC(C)(C)NC(=O)N[C@H](C(=O)N1C[C@H]2[C@@H]([C@H]1C(=O)NC(CC1CCC1)C(=O)C(N)=O)C2(C)C)C(C)(C)C (stereo not given in full)	48.5% (inactive)
NC(=O)[C@@H]1CC[C@@H]2CN1C(=O)N2OS(=O)(=O)O	39% (inactive)

Compound	parasite survival
O=C(NO)C1(CS(=O)(=O)c2ccc(Oc3ccc(Cl)cc3)cc2)CCOCC1	66% (inactive)
CCN1CCN(Cc2nc3ccc([N+](=O)[O-])cc3c(=O)n2-c2ccccc2F)CC1	59.6% (inactive)
COC(=O)Nc1nc2c(C)cccc2[nH]1	36.4% (inactive)
C[C@@H]1O[C@@H]1P(=O)(O)O	46.3% (inactive)
CN(C)CCCNC(=O)c1ccc(-c2cc(O)c3ncccc3c2)cc1	81.2% (inactive)
CC[C@H]1OC(=O)[C@H](C)[C@@H](O[C@H]2C[C@@](C)(OC)[C@@H](O)[C@H](C)O2)[C@H](C)[C@@H](O[C@@H]2O[C@H](C)C[C@H](N(C)C)[C@H]2O)[C@](C)(O)C[C@@H](C)C(=O)[C@H](C)[C@@H](O)[C@]1(C)O	13.9% (active)
C/C(=N\NC(=O)C1CC1c1ccccc1)c1ccc(NC(=O)c2ccco2)cc1 (stereo not given)	47.3% (inactive)
COc1ccccc1CN[C@H]1C2CCN(CC2)[C@H]1C(c1ccccc1)c1ccccc1	37.5% (inactive)
O=C(Cc1ccccc1F)Nc1nc2ccccc2[nH]1	38.1% (inactive)
Nc1nc2c(ncn2COC(CO)CO)c(=O)[nH]1	80% (inactive)
CC(C)Nc1nc2cc(Cl)c(Cl)cc2n1[C@H]1O[C@@H](CO)[C@H](O)[C@@H]1O	72% (inactive)
CCNC(=O)Nc1cc2c(-c3ccnc(C)c3)ccc(CNC(=O)OC)c2cn1	31.9% (inactive)
C[C@H]1COc2c(N3CCN(C)CC3)c(F)cc3c(=O)c(C(=O)O)cn1c23	51.4% (inactive)
O=C(Nc1cccc(C2=NCCN2)c1)c1ccc(-c2ccc(C(=O)Nc3cccc(C4=NCCN4)c3)cc2)cc1	22.1% (inactive)
CN(O)C(=O)c1cc2c(CN3CCC[C@H]3C(N)=O)cn(Cc3ccc(F)cc3)c2cn1	76.7% (inactive)
CNCC(=O)OCc1cccnc1N(C)C(=O)OC(C)[n+]1cnn(C[C@](O)(c2cc(F)ccc2F)[C@@H](C)c2nc(-c3ccc(C#N)cc3)cs2)c1 (stereo not given in full)	35.6% (inactive)
CC(=O)O[C@H]1C[C@@]2(C)[C@@H](C[C@@H](O)[C@H]3[C@@]4(C)CC[C@@H](O)[C@@H](C)[C@@H]4CC[C@@]32C)/C1=C(\CCC=C(C)C)C(=O)O	48.4% (inactive)
CN(C)CC(=O)Nc1ccc2[nH]c(=O)c3ccccc3c2c1	55.3% (inactive)
CC(C)(C)c1cc(CCC(=O)N2CCC2)cc(C(C)(C)C)c1O	52.9% (inactive)
CC(C)Nc1ncnc2c1cnn2-c1ccc(Cl)cc1	58.2% (inactive)
